Among the data in PubChem BioAssay (NCATS) are Potency and outcome values, retold here.

Experiment [1] addresses Glutathione peroxidase 1 (Homo sapiens) (UniProt P07203). The experiment can be described thus: Primary qHTS Assay for Inhibitors of Recombinant Selenoprotein Glutathione Peroxidase 1 (GPX1) (AID 1845191). Further: nearly all actives have a fitted effect of over 65% in size. Further: potency means the concentration at half of the fitted maximal effect. The method in brief:
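GPX1 10 nM, GR 100 nM, GSH 1 mM, NADPH 0.5 mM, CHP 0.5 mM (final). 30-min cpd preincubation, RT. Ex340/Em450 read t=0, t=15 min.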

Experiment [2] deals with Phospholipid hydroperoxide glutathione peroxidase GPX4 (Homo sapiens) (UniProt P36969). The experiment can be described thus: Primary qHTS Assay for Inhibitors of Recombinant Selenoprotein Glutathione Peroxidase 4 (GPX4) (AID 1845192). Further: nearly all actives have a fitted effect of over 65% in size. Further: potency means the concentration at half of the fitted maximal effect. The method in brief: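 qHTS, GR-coupled: GPX4 200 nM + cpd 30 min RT → GSH 1 mM, NADPH 0.5 mM, GR 100 nM → CHP 0.5 mM start; fluor 340/450 at t0 and t15 min; no-enzyme wells as control.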
For orientation: In qHTS, concentration-response curves come from the screen itself.

Experiment [3] concerns the target Luciferin 4-monooxygenase (Photinus pyralis) (UniProt P08659). The experiment can be described thus: Primary firefly luciferase (FLuc) qHTS assay for identification of artifact compounds. (AID 1845220). Further: nearly all actives have a fitted effect of over 60% in size. The note with it: outcome: dose series up to 54.1 µM unless noted. The method in brief:
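Reaction readout was CCD-imaged luminescence, taken 5 min after adding 10 nM purified firefly enzyme to compound-treated wells holding 10 uM luciferin and ATP in pH 7.6 buffer.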

The nature of experiment [4]: Primary fluorescence-based thiol-reactive (MSTI) qHTS assay for identification of artifact compounds. (AID 1845221).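 Further: series mostly up to about 54 µM; thiol-reactive compounds lower the probe fluorescence signal; nearly all actives have a fitted effect of over 65% in size.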 The method in brief:
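In PBS pH 7.4 with 2% DMSO, each compound met 4 uM MSTI for one hour at ambient temperature, shielded from light, before fluorescence detection.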

The subject of experiment [5] is Nanoluciferase (engineered Oplophorus gracilirostris luciferase). The experiment can be described thus: Primary Nanoluciferase (NLuc) qHTS assay for identification of artifact compounds. (AID 1845222).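 Further: NLuc secreted into diluted conditioned medium of S16 cells; series mostly up to about 54 µM.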 The method in brief: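 Concentration-response data were obtained by luminescence after 5 min with Nano-Glo substrate at 1:100. The enzyme was diluted S16 NLuc-expressing cell medium, preincubated with compound for 15 min at RT. Curves were fitted with a 4-parameter Hill model.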

A short description of experiment [6]: Quantitative High-Throughput drug screen in 47 multiple myeloma cell lines against the NCATS MIPE library collection: Delta47_JCRB cell viability assay (AID 1918925; further: nearly all actives have a fitted effect of over 45% in size). The method in brief: (§1)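 qHTS of the MIPE 4.0 collection: 500 myeloma cells/well, 48 h drug exposure at 37C in 5% CO2, then CellTiter-Glo for 5 min at room temperature before luminescence reading.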

Experiment [7] can be described thus: Quantitative High-Throughput drug screen in 47 multiple myeloma cell lines against the NCATS MIPE library collection: EJM_DSMZ cell viability assay (AID 1918926; further: nearly all actives have a fitted effect of over 30% in size). The method in brief: as §1
The nature of experiment [8]: Quantitative High-Throughput drug screen in 47 multiple myeloma cell lines against the NCATS MIPE library collection: AMO1_DSMZ cell viability assay (AID 1918927; further: nearly all actives have a fitted effect of over 30% in size). The method in brief: as §1
Experiment [9] can be described thus: Quantitative High-Throughput drug screen in 47 multiple myeloma cell lines against the NCATS MIPE library collection: ARP1_JJKsccF8 cell viability assay (AID 1918928; further: nearly all actives have a fitted effect of over 40% in size). The method in brief:
(§2)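 Viability screen: myeloma cells (500/well) incubated 48 h at 37 °C, humidified 5% CO2, with pinned library compounds; CellTiter-Glo added, luminescence read; DMSO wells set 100%, medium-only wells 0%.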

Experiment [10] in a line: Quantitative High-Throughput drug screen in 47 multiple myeloma cell lines against the NCATS MIPE library collection: ARD_JJKsccE7 cell viability assay (AID 1918929). The method in brief:
as §1

Experiment [11] in a line: Quantitative High-Throughput drug screen in 47 multiple myeloma cell lines against the NCATS MIPE library collection: Karpas620_DSMZ cell viability assay (AID 1918959). Further: nearly all actives have a fitted effect of over 30% in size. The method in brief: as §1
Experiment [12] is described as follows: Quantitative High-Throughput drug screen in 47 multiple myeloma cell lines against the NCATS MIPE library collection: KMM1_JCRB cell viability assay (AID 1918960). Further: nearly all actives have a fitted effect of over 30% in size. Further: potency means the concentration at half of the fitted maximal effect. The method in brief: as §2
Experiment [13] can be described thus: Quantitative High-Throughput drug screen in 47 multiple myeloma cell lines against the NCATS MIPE library collection: JIM3_ECACC cell viability assay (AID 1918963; further: nearly all actives have a fitted effect of over 35% in size). The method in brief: as §1
Experiment [14] is described as follows: Quantitative High-Throughput drug screen in 47 multiple myeloma cell lines against the NCATS MIPE library collection: JIM1_ECACC cell viability assay (AID 1918964). The method in brief:
as §1

Experiment [15] can be described thus: Quantitative High-Throughput drug screen in 47 multiple myeloma cell lines against the NCATS MIPE library collection: FR4_PLB cell viability assay (AID 1918924; further: nearly all actives have a fitted effect of over 35% in size). The method in brief: as §1
Experiment [16] can be described thus: Quantitative High-Throughput drug screen in 47 multiple myeloma cell lines against the NCATS MIPE library collection: KHM11_PLB cell viability assay (AID 1918962). Further: nearly all actives have a fitted effect of over 35% in size. The method in brief:
as §1

Experiment [17] can be described thus: Quantitative High-Throughput drug screen in 47 multiple myeloma cell lines against the NCATS MIPE library collection: Karpas417_ECACC cell viability assay (AID 1918961). The method in brief: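 Luminescent ATP measurement with CellTiter-Glo gives viability, scaled between DMSO-only wells (100%) and media-only wells (0%). Cells, 500 per well, faced library compounds for 48 hours at 37C.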

SMILES strings stand for the structures. Several values for one entry are separate records, joined by “and”; a condition that tells them apart may be missing. Identical values can stand only once. Records with an inconclusive call do not appear. More than one record can exist for a structure, and the calls need not agree. Activity calls are given as the source filed them. The call rests on the fitted dose curve; in most records, active means well fitted curve in the direction sought with a large enough effect; inconclusive means small, poorly fitted or top-dose-only effect, or another doubt; inactive means no such curve, though single readings can be large; an effect the other way counts as inactive or inconclusive.

Phospholipid hydroperoxide glutathione peroxidase GPX4 (Homo sapiens), sequence (P36969 whole entry, looked up): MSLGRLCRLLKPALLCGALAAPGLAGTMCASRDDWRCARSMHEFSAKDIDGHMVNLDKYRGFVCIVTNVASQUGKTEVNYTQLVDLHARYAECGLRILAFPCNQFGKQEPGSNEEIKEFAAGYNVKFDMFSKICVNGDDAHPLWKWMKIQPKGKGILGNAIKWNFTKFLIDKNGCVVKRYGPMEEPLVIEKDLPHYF
Glutathione peroxidase 1 (Homo sapiens), sequence (P07203 whole entry, looked up): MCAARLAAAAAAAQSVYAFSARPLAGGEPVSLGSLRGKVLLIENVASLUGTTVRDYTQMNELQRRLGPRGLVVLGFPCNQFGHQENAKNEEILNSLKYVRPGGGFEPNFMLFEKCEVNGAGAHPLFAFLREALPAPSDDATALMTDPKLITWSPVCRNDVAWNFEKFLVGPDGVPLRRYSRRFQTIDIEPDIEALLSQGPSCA

Take `C[C@]12CC[C@@H]3c4ccc(OC(=O)N(CCCl)CCCl)cc4CC[C@H]3[C@@H]1CC[C@@H]2OP(=O)(O)O`: the Potency result in [1], in experiment [6], in experiment [7], in experiment [8], in [9] and in experiment [10] was “inactive” throughout. The Potency entry in [11], in [12] and in [13] was “inactive” throughout. Besides, the Potency result in experiment [2] is “inactive and 12.6 µM (active)”. Moreover, the outcome in [3], in [4], in [5] and in [14] was inactive.
Regarding `COP(=S)(OC)SCN1C(=O)c2ccccc2C1=O`, the Potency entry in experiment [2] is “inactive”.
Consider `Clc1ccc(C(c2ccc(Cl)cc2)C(Cl)(Cl)Cl)cc1`, for which the Potency entry in [1] and in experiment [2] was “inactive” throughout.
`NC(=O)c1cc([N+](=O)[O-])cc([N+](=O)[O-])c1`: the Potency result in [1] and in experiment [2] was “inactive” in each case.
Take `O=C(Nc1ccc(Br)cc1)c1cc(Br)cc(Br)c1O`: in experiment [2], the Potency result was “inactive”.
For `Oc1ccc(Cl)cc1`, the Potency entry in experiment [1] and in experiment [2] was “inactive” each time.
Turning to `O=C1c2ccccc2C(=O)c2ccccc21`, the Potency result in [1] and in [2] was “inactive” in each case.
Take `CC(=O)OCC1=C(C(=O)O)N2C(=O)[C@@H](N)[C@H]2SC1`: in experiment [1], the Potency is 12.8 µM (active). The molecule was classed as inactive in experiment [3] and in experiment [5].
In the case of `O=c1c(C2CC(c3ccc(-c4ccc(Br)cc4)cc3)Cc3ccccc32)c(O)sc2ccccc12` (stereo unspecified), the Potency in experiment [1] was 22.7 µM (active). For the same molecule, the Potency entry in [2] was “inactive”.
On to `O=[N+]([O-])O[C@H]1CO[C@H]2[C@@H]1OC[C@H]2O[N+](=O)[O-]`, for which the Potency result in [1] and in experiment [2] was “inactive” throughout.
For `COC(=O)C(c1ccccc1)C1CCCCN1` (stereo unspecified), the Potency entry in experiment [1] and in experiment [2] was “inactive” throughout.
Regarding `CNC(C)(C)Cc1ccccc1`, the Potency entry in [1] and in experiment [2] was “inactive” in each case.
With `C[C@]12CCC(=O)C=C1CC[C@@H]1[C@H]3CC[C@](C)(O)[C@@]3(C)CC[C@@H]12`, the Potency in [12] is 10.8 µM (active). For the same molecule, in [13], the Potency result is “inactive”. Further, the result in experiment [14] was inactive.
Consider `CCOP(=S)(OCC)Oc1ccc2c(C)c(Cl)c(=O)oc2c1`, for which the Potency result in [1] and in [2] was “inactive” in each case.
Regarding `CN1C(=O)COc2c(C(=O)NC3CN4CCC3CC4)cc(Cl)cc21` (stereo unspecified), the Potency result in [1], in experiment [2], in [15], in experiment [6], in [7] and in experiment [11] was “inactive” throughout. Further, the Potency result in experiment [12], in experiment [16] and in experiment [13] was “inactive” throughout.
For `C[C@@H](N)[C@@H](O)c1ccccc1`, the Potency result in [2] was “inactive”.
In the case of `O=C(O)CCCc1ccc(N(CCCl)CCCl)cc1`, the Potency result in experiment [1], in experiment [2], in [7], in experiment [8], in [10] and in [11] was “inactive” each time. For the same molecule, the Potency result in experiment [12] and in experiment [13] was “inactive” throughout.
In the case of `C=C(C)[C@H]1CN[C@H](C(=O)O)[C@H]1CC(=O)O`, the Potency entry in experiment [1] and in experiment [2] was “inactive” each time.
For the molecule `CCOC(=O)CC(SP(=S)(OC)OC)C(=O)OCC` (stereo unspecified), the Potency entry in [2] was “inactive”.
For the molecule `COP(=S)(OC)Oc1ccc(S(=O)(=O)N(C)C)cc1`, the Potency entry in [1] and in [2] was “inactive” in each case.
As for `Nc1ccccc1`, the Potency entry in experiment [1] and in experiment [2] was “inactive” in each case.
On to `CC(C)C[C@H](CN)CC(=O)O`, for which the Potency result in experiment [1], in experiment [2], in experiment [15], in [6], in experiment [7] and in [8] was “inactive” throughout. The Potency entry in [9], in [10], in [11], in experiment [12], in [17] and in experiment [16] was “inactive” throughout. For the same molecule, the Potency result in experiment [13] was “inactive”. Also, the outcome in experiment [14] was inactive.
For `CCc1cc2c(s1)-n1c(C)nnc1CN=C2c1ccccc1Cl`, the Potency entry in experiment [1] and in experiment [2] was “inactive” throughout.
As to `C#CC(O)(C=CCl)CC` (stereo unspecified), the Potency result in experiment [1] and in experiment [2] was “inactive” each time.
In the case of `CC(C)(C)NCC(O)c1cc(Cl)c(N)c(C(F)(F)F)c1` (stereo unspecified), the Potency result in [1] and in [2] was “inactive” throughout.
With `COc1cccc(C(=O)CCN[C@@H](C)[C@H](O)c2ccccc2)c1`, the Potency entry in experiment [1] and in experiment [2] was “inactive” in each case.
For `CN1C(=O)NC(=O)C(C)(C2=CCCCC2)C1=O` (stereo unspecified), the Potency result in [1] and in [2] was “inactive” each time.
`Nc1ccc([As](=O)(O)O)cc1`: the Potency result in experiment [1] and in experiment [2] was “inactive” throughout.
